# Screening results deposited in PubChem BioAssay by National Center for Advancing Translational Sciences (NCATS).
# HT1080-NT tox: qHTS for induction of synthetic lethality in tumor cells producing 2HG: qHTS for the HT-1080-NT fibrosarcoma cell line. HT-1080-NT fibrosarcoma viability, CellTiter-Glo ATP luminescence, 48 h. Potency, µM (top dose mostly 46.1 µM), inactives show at the top dose activity, negative = less viability, hits mostly cytotoxic. 360,000 compounds, 1.6% hits. AID 686970, 2013;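 also: NT is the 2HG producing partner of a matched IDH1 knockdown line; potency is read from the fitted curve at half-maximal effect; 0% = DMSO-treated cells and -100% = media-only wells without cells; nearly all actives have a fitted effect of over 55% in size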
#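 Luminescent CellTiter-Glo readout after 48 hours of compound exposure at 37 degrees C defined viability of HT-1080-NT cells. Activity was normalized to DMSO wells and cell-free media wells; concentration-response curves were fitted and assigned curve classes.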
# ALOX12 inh: Primary qHTS assay for inhibitors of human arachidonate 12S-lipoxygenase (ALOX12): Round 2. Polyunsaturated fatty acid lipoxygenase ALOX12 (Homo sapiens), P18054. purified 12hLO, xylenol orange hydroperoxide absorbance. Potency, µM (titrated, usually from 108 µM), inactives show at the top dose activity change, negative = inhibition, most hits filed as inhibitors. 580,000 compounds, 1.1% hits. AID 1671190, 2021; also: potency is read from the fitted curve at half-maximal effect
# Target sequence (P18054 whole entry, looked up): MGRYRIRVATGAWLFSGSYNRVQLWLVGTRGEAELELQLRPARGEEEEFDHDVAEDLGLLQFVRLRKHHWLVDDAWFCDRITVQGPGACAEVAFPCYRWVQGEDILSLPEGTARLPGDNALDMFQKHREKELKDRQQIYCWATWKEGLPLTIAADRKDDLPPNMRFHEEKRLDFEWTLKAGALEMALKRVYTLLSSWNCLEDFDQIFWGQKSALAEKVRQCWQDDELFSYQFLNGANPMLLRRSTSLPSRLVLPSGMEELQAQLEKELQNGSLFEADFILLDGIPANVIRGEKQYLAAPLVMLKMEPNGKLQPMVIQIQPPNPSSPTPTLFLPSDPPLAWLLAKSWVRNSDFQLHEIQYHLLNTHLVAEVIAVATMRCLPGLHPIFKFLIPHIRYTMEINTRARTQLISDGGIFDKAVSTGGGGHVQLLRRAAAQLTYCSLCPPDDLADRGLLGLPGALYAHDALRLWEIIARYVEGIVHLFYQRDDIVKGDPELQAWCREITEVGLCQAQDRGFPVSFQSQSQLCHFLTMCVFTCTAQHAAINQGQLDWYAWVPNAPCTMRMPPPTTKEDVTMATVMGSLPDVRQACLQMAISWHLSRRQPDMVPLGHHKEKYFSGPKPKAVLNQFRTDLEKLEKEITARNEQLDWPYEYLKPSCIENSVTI
#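 Purified human 12hLO at 150 nM in 25 mM Hepes, 0.01% Triton X-100, pH 7.0, preincubated 15 min at room temperature with compound. Reaction started with 40 uM arachidonic acid, 30 min at room temperature. Hydroperoxide measured by Fe-xylenol orange, 573/405 nm absorbance ratio.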
# IL-1B inflam inh: qHTS for Inhibitors of Inflammasome Signaling: IL-1-beta AlphaLISA Primary Screen; THP-1 LPS/ATP IL-1B secretion, AlphaLISA, 16 h; hits give low values; activity change, % at 57.5 µM; 360,000 compounds, 4.7% hits; in the data active = activity change below about -50%; inconclusive = mostly about -30% to -49%
#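 Secreted IL-1B measured by AlphaLISA bead assay after 16 h compound exposure of THP-1 cells; compounds (final up to 57.5 uM) added 1 h before LPS (250 ng/mL) and ATP (1.25 mM) stimulation; lower signal means less secretion.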
# TDP1 cell CPT: qHTS for Inhibitors of human tyrosyl-DNA phosphodiesterase 1 (TDP1): qHTS in cells in presence of CPT; chicken DT40 Tdp1-/-;hTDP1 cells + 20 nM CPT, ATP luminescence, 48 h; Potency, µM (highest dose often 46.2 µM), inactives show at the top dose activity change, negative = growth inhibition, usual class: inhibitors; 420,000 compounds, 12% hits; also: potency is read from the fitted curve at half-maximal effect; nearly all actives have a fitted effect of over 55% in size
#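 Cell growth measured by CellTiter-Glo luminescence after a minimum 48 h, 37 C compound exposure with 20 nM CPT in Tdp1-knockout DT40 cells stably expressing hTDP1, seeded 400/well; qHTS titration format.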
# TDP1 cell noCPT: qHTS for Inhibitors of human tyrosyl-DNA phosphodiesterase 1 (TDP1): qHTS in cells in absence of CPT; Potency, µM (titrated, usually from 46.2 µM), without a hit: at the top dose activity change, negative = growth inhibition, usual class: inhibitors; 420,000 compounds, 15% hits; DT40 Tdp1-/- hTDP1 cells, no CPT, ATP luminescence, 48 h; also: potency is read from the fitted curve at half-maximal effect; nearly all actives have a fitted effect of over 55% in size
#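 Readout: luminescence from CellTiter-Glo after 30 min in the dark at RT. Cells: DT40 Tdp1-/- with stable hTDP1, 400/well. Exposure: compounds alone, ≥48 hr, 37 °C.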
# HT1080 IDH1KD tx: qHTS for induction of synthetic lethality in tumor cells producing 2HG: qHTS for the HT-1080-IDH1KD cell line; HT-1080 IDH1 knockdown viability, ATP luminescence, 48 h; Potency, µM (titrated, usually from 46.1 µM), for inactives: at the highest dose activity, negative = toxicity, hits mostly cytotoxic; 360,000 compounds, 2% hits; AID 686971, 2013;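 also: potency is read from the fitted curve at half-maximal effect; 0% = DMSO wells and -100% = cell-free medium wells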
#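 Assay cells: HT-1080 with IDH1 knockdown, 750 per well, RPMI/5% FBS. Exposure: 48 h at 37 °C following 2 h pre-incubation. Read: CellTiter-Glo luminescence; fitted concentration-response, curve class assigned.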
# * = called active by the depositor; ? = inconclusive; nt = no result given; [ ] = remark or other dose. The sample as a whole holds a higher share of hits than the screen did. Unless noted, calls follow the shape of the dose curve; as a rule, active = well fitted curve in the direction sought with a large enough effect; inconclusive = small, poorly fitted or top-dose-only effect, or another doubt; inactive = no such curve, though single readings can be large; an effect the other way counts as inactive or inconclusive. Unless noted, % is scaled to controls: 0 for no effect and ±100 for the full control effect.
SMILES,HT1080-NT tox,ALOX12 inh,IL-1B inflam inh,TDP1 cell CPT,TDP1 cell noCPT,HT1080 IDH1KD tx
COc1ccccc1CN(Cc1ccco1)c1cnc(S(C)(=O)=O)nc1C(=O)Nc1ccccc1,nt,34.4%,nt,nt,nt,nt
CN1C2C=C3C(C#N)=C(N)C(C#N)(C#N)[C@@H](c4ccc(Cl)cc4)[C@@H]3C1CC2 (stereo partly drawn),-2.9%,-2.1%,-6.3,?,?,-6.6%[9.24 µM]
CCc1c(C(=O)NCc2cccnc2N2CCOCC2)cnn1-c1ccc(F)cc1,nt,14.1%,nt,nt,nt,nt
COc1cccc(-n2nnnc2S(C)(=O)=O)c1,?,nt,-91.5*,2.06µM*,2.59µM*,7.31µM*
Cc1ccc(Cl)cc1NC(=O)C(C)n1nnc2sc3c(c2c1=O)CCCC3 (stereo not drawn),nt,-22.8%,nt,25.9µM*,16.4µM*,nt
N#CCSc1nc2c(sc(=S)n2Cc2ccco2)c(=O)n1-c1ccc(F)cc1,?,13.0%,-52.5*,?,?,?
Cc1cc(C)cc(NS(=O)(=O)c2ccc3[nH]cc(C(=O)NCCc4ccccc4)c(=O)c3c2)c1,nt,?,nt,?,16.4µM*,nt
O=C(CCCSc1nc2ccccc2c(=O)[nH]1)c1ccc(F)cc1,-6.3%,4.9%,0.0,11.6µM*,?,-14.8%
CCOc1ccc2c(c1)c(=O)c(C(=O)c1ccc3c(c1)OCO3)cn2Cc1cccc(F)c1,nt,?,nt,?,23.1µM*,nt
O=C(Cn1c2ccccc2c2nc3n(c(=O)c21)CCCS3)Nc1ccccc1,?,-14.5%,?,13µM*,?,?
C/C(=N\NC(N)=S)C1=CCC2C3CC[C@H]4CC(O)CC[C@]4(C)C3CC[C@]12C (stereo partly drawn),-22.5%,-16.0%,-52.2*,18.4µM*,5.17µM*,-3.9%
COc1ccc2c(C)c(CC(=O)Nc3cccc(C)c3)c(=O)oc2c1OC,nt,-29.1%,nt,nt,nt,nt
N#Cc1ccc(CSc2nnc(Cc3cccs3)n2Cc2ccco2)cc1,-15.3%,nt,-12.4,?,?,-9.6%
Cc1ccc(OC(C)C(=O)Nc2ccc3oc(C)nc3c2)cc1 (stereo not drawn),nt,-6.1%,nt,nt,nt,nt
CC1(C)CC(=O)C2=C(C1)N1C(=C(C#N)C2c2ccc(Cl)cc2)N=C(N)c2ccccc21 (stereo not drawn),?,?,?,?,20.6µM*,?
Cc1ccc(S(C)(=O)=O)cc1NC(=O)CCNC(=O)Cc1ccccc1,nt,-24.5%,nt,nt,nt,nt
Cn1cccc1CN1CCCCCCNC(=O)[C@@H]2CCC[C@@H]21,nt,81.4%,nt,nt,nt,nt
CCOc1ccc(Br)cc1/C=N/O,4.9%,14.5%,-9.7,1.1%,-10.4%,7.4%
Cc1ccc(Nc2nc(CSc3nnc(-c4cccnc4)n3-c3ccccc3C)cs2)cc1,-10.3%,-20.4%,?,14.6µM*,14.6µM*,-14.8%
CC1(C)CC(=O)C2=C(C1)N(c1ccccc1)C(N)=C(C#N)C2c1cccnc1 (stereo not drawn),4.9%,?,17.2,-12.4%,-16.8%,13.9%
